The record followed here is the supplement of paper PMC10338343.

The subject of assay [1] is MILI (PIWIL2) piRISC loaded with L1MC piRNA (26 nt). The assay can be described thus: pre-steady-state target cleavage rate (min^-1); guide: L1MC piRNA 5'p-UAACUAAAUACUAUGCAAGCUGUAGG; higher = faster piRNA-guided slicing of the target. The following applies: auxiliary factor: 500 nM mouse GTSF1. In short, it runs like this: (§1)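 Cleave-'n-Seq measured uncleaved targets by sequencing after a transcribed, DNA-blocked target RNA library […] was mixed with 1 nM active affinity-purified piRISC holding one synthetic guide, with or without 500 nM GTSF1 partner protein, at 33 °C in HEPES–potassium acetate buffer for 0–8 or 0–960 min. Counts were normalised to depth and to weakly complementary targets, three trials were pooled, and k3 was capped at 0.0001 min^-1. A burst-and-steady-state fit gave the pre-steady-state cleavage rate.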

The test system of assay [2] is EfPiwi piRISC loaded with L1MC piRNA (26 nt). The assay can be described thus: pre-steady-state target cleavage rate (min^-1); auxiliary factor: 500 nM Ephydatia muelleri Gtsf1; guide: L1MC piRNA 5'p-UAACUAAAUACUAUGCAAGCUGUAGG; MIWI and MILI are mouse PIWI proteins and EfPiwi is from a freshwater sponge; tags in brackets are library labels; higher = faster piRNA-guided slicing of the target. An outline of the steps: as §1

± gives the standard deviation.

For UCCUCCUACAGCUUGCAUAGUAUAAUGAAA, the “pre-steady-state target cleavage rate” value is 0.0878 ± 0.019 in assay [1] and 0.00235 ± 0.0022 in assay [2].
For UCCUCCAUGAGCUUGCAUAGUAUUUAGAAA the same measures were 0.0637 ± 0.016 and 0.00475 ± 0.0019.
For UCCUCCUACAGCUUGCAAAGUAUUUAGAUA, in that order: 0.0875 ± 0.015 and 0.00419 ± 0.0024.
For UCCUGCUACAGCAUGCAUAGAAUUUAGUUA, in that order: 0.0922 ± 0.021 and 0.00243 ± 0.002.
With UCCUCCUACAGCUUGCAUAGUAUUUAUUA, the “pre-steady-state target cleavage rate” value in assay [1] came out at 0.0949 ± 0.023; in assay [2], 0.00539 ± 0.0031.
For UCCUGGAUCAGCUUGCAUAGUAUUUUGAAA, in that order: 0.108 ± 0.027 and 0.00318 ± 0.0016.
For UCCUGGAUGUGCUUGUCAUAGUAUUUAGUUA the same measures were 0.0294 ± 0.0075 and 0.00492 ± 0.0031.
For UCCUCCUACAGCUUGCAUAGUAAUUAGAUA the same measures were 0.179 ± 0.046 and 0.00553 ± 0.0026.
UCCUGGUACAGGUUGCAUAGUAUUUAGAUA: the figures for the “pre-steady-state target cleavage rate” value in assay [1] and in assay [2] were 0.195 ± 0.054 and 0.00271 ± 0.0024, respectively.
As to UCCUGCUACAGCUUGCUUAGAAUUUAGUUA, the “pre-steady-state target cleavage rate” value in assay [1] turned out to be 0.0543 ± 0.011; in assay [2], 0.00357 ± 0.0018.
For UCCUCCUACAGCUUGCAUAGUAUUUUCUUA the same measures were 0.126 ± 0.027 and 0.00493 ± 0.003.
For UCCUGGUACAGCUUGCAUAGUAUUCAGUUA, in that order: 0.058 ± 0.017 and 0.00472 ± 0.0022.
For UCCUGGAACAGCUAGCAUACUAUUUAGUUA the same measures were 0.0692 ± 0.011 and 0.0045 ± 0.0019.
For the sequence UCCUCCUACAGCUUGCACUAGUAUUUAGUUA, the “pre-steady-state target cleavage rate” value in assay [1] turned out to be 0.0877 ± 0.019; in assay [2] it was 0.0137 ± 0.0056.
For UCCUGGAUGAGCUAGCAUAGUAUUUAGAUA the same measures were 0.168 ± 0.028 and 0.00406 ± 0.002.
For UCCUGGAUCACCUUGCAUAGUAUUUAGUAA the same measures were 0.247 ± 0.038 and 0.00344 ± 0.0031.
For UCCUGGAUGUGCUUGCAUAGUAUUUACGUUA the same measures were 0.129 ± 0.026 and 0.00702 ± 0.0042.
Turning to UCCUCCUACAGCUAGCAUAGUAUUUUGUUA, the results for the “pre-steady-state target cleavage rate” value in assay [1] and in assay [2] were 0.151 ± 0.019 and 0.0077 ± 0.0035, respectively.
For UCCUGGAACAGCUUGCAUAGUAUUAAGUAA, in that order: 0.0909 ± 0.024 and 0.00572 ± 0.0023.
For UCCUGGAUCAGCUUGCAUAGUAUUUAGCUUA the same measures were 0.149 ± 0.021 and 0.0068 ± 0.0026.
For the sequence UCCUGGAACAGCUUGCAUAGUAUUUUCAAA, the “pre-steady-state target cleavage rate” value in assay [1] is 0.0774 ± 0.018; in assay [2], 0.00233 ± 0.0023.
For the sequence UCCUGGAUCAGCUUGCAUAGUAUUGAGUUA, the “pre-steady-state target cleavage rate” value in assay [1] came to 0.227 ± 0.039; in assay [2] it was 0.00662 ± 0.0024.
For UCCUCCUACACCUUGCAUAGUUUUUAGUUA the same measures were 0.0414 ± 0.012 and 0.00443 ± 0.002.
For UCCUGGAACAGCUUGCUUAGUAUUUAGUAA, in that order: 0.238 ± 0.022 and 0.00393 ± 0.0022.
For UCCUGCUACAGCUAGCAUAGUAUUAAGUUA, in that order: 0.3 ± 0.032 and 0.00662 ± 0.0026.
Consider UCCUGGAUGAGCUUGCAUAGCAUUUAGUUA, for which the “pre-steady-state target cleavage rate” value in assay [1] turned out to be 0.0853 ± 0.016; in assay [2] it was 0.0029 ± 0.0019.
Take UCCUGGUACUCCUUGCAUAGUAUUUAGUAA: the “pre-steady-state target cleavage rate” value turned out to be 0.131 ± 0.032 in assay [1] and 0.00302 ± 0.002 in assay [2].
For UCCUGGUACAGCUUGCAUAGAAUUUAGUUA, in that order: 0.229 ± 0.08 and 0.00314 ± 0.0023.
For UCCUGCUACAGCAUGCAUACUAUUUAGUUA the same measures were 0.148 ± 0.028 and 0.00525 ± 0.0021.
For UCCUCCUACAGCUUGCAUAGUAAAAUCAAA the same measures were 0.0893 ± 0.023 and 0.0042 ± 0.0034.
Turning to UCCUGCUACAGCUUGCAUAGUAAUAAGUUA, the “pre-steady-state target cleavage rate” value in assay [1] came to 0.238 ± 0.03; in assay [2] it was 0.0044 ± 0.002.
UCCUGGAACAGCUUGCAUAGUAUAUAGAAA: the “pre-steady-state target cleavage rate” value amounted to 0.0917 ± 0.026 in assay [1] and 0.00685 ± 0.0044 in assay [2].
For UCCUGCUUCAGCUUCCAUAGUAUUUAGUUA, in that order: 0.0549 ± 0.018 and 0.00322 ± 0.0013.
For “UCCUGGAUGUCGAACCAUAGUAUUUACAAA [g5:g15:cont:t1A]” the same measures were less than 0.0001 and less than 0.0001.
For UCCUGGAUGUGCUUGCAUAGUAUUUACAAA, in that order: 0.00913 ± 0.0046 and 0.00369 ± 0.0033.
As to UCCUCGAACAGCUUGCAUAGUAUUUAGAAA, the figures for the “pre-steady-state target cleavage rate” value in assay [1] and in assay [2] were 0.137 ± 0.019 and 0.00534 ± 0.0018, respectively.
For UCCUGGAACACCAUGCAUAGUAUUUAGUUA, in that order: 0.163 ± 0.018 and 0.00616 ± 0.0041.
For UCCUGGUACUCCUUGCAUAGUAUUUAGAAA, in that order: 0.0265 ± 0.01 and 0.00304 ± 0.0022.
For UCCUCCUUCAGCUUCCAUAGUAUUUAGUUA the same measures were 0.0522 ± 0.015 and 0.00448 ± 0.0019.
With UCCUGGAACAGCUUCCAUAGUAUUUAGUAA, the entries for the “pre-steady-state target cleavage rate” value in assay [1] and in assay [2] were 0.0767 ± 0.03 and 0.00376 ± 0.0014, respectively.
In the case of UCCUGGAUCAGCUUCCAUAGUAUUUAGUAA, the “pre-steady-state target cleavage rate” value is 0.0353 ± 0.0094 in assay [1] and 0.00347 ± 0.0017 in assay [2].
For UCCUGGAUCAGCUUGCAUACUAUUUACUUA, in that order: 0.0867 ± 0.02 and 0.00362 ± 0.0032.
For UCCUGGAUGAGCUUGCUUAGUAUUAAGUUA the same measures were 0.128 ± 0.021 and 0.00314 ± 0.0031.
Take UCCUCCUACAGCUUGCAUAGAAUUUUGUUA: the entries for the “pre-steady-state target cleavage rate” value in assay [1] and in assay [2] were 0.0525 ± 0.013 and 0.00325 ± 0.0016, respectively.
As to UCCUGCUACAGCUUGCAUAGUAUUUUGUAA, the “pre-steady-state target cleavage rate” value was found to be 0.107 ± 0.032 in assay [1] and 0.00356 ± 0.0022 in assay [2].
For UCCUGGAACAGCUUGCAUAGUAUUUUGAAA, in that order: 0.0888 ± 0.027 and 0.00294 ± 0.0022.
For the sequence UCCUCCUACAGCUUGCAUACUAAUUAGUUA, the entries for the “pre-steady-state target cleavage rate” value in assay [1] and in assay [2] were 0.0267 ± 0.0069 and 0.00358 ± 0.0017, respectively.
For UCCUGGUACAGCUUGCACUAGUAUUUAGUUA the same measures were 0.109 ± 0.027 and 0.00323 ± 0.0029.
For UCCUGCAACAGCUUGCAUAGUAUUUUGUUA the same measures were 0.179 ± 0.023 and 0.00469 ± 0.0013.
For UCCUGGAUGUCCUUGCAUAGUAUUUAGGUA, in that order: 0.0702 ± 0.017 and 0.00431 ± 0.0026.
